The whole screen tested about 65,000 compounds, of which about 2,100 (3.2%) showed an effect of 50% or more. The median lay at about -52%. The sample as a whole holds a higher share of strong results than the screen did.

The results in this text go back to ChEMBL document CHEMBL4513216, “Probing the Open Global Health Chemical Diversity Library for Multistage-Active Starting Points for Next-Generation Antimalarials” (ACS Infect Dis, 2020).

The experiment deals with Plasmodium falciparum. As to the kind of experiment: Screen against P. falciparum Asexual Blood Stage (ABS), at 5uM. Format: functional, Dd2. The settings on record: tested at 5 uM.
On to `CCC(CC)C(=O)NCCC(=O)N1CCN(c2ccccn2)CC1`, for which the INHIBITION is on record as -123%.
As for `CNS(=O)(=O)CCCN1CCCCCC1c1ccc(C)o1` (stereo unspecified), the INHIBITION was 10.3%.
The figure for `CNC(=O)CN1CCCC12CCN(C(=O)c1ccc(F)cc1)CC2` is -39%.
Next, `Cc1n[nH]c(NC(=O)c2ccc(COCC(F)(F)F)cc2)c1C`: -94.3%; `Cc1cccc(CN(Cc2ccccn2)Cc2ncc(C(C)(C)C)o2)c1`: 60.4%.
Next, `CSCCCN1C[C@H](NC(=O)c2ccc(CO)cc2)[C@@H](C2CC2)C1`: 17.3%; `CC(C)CC(=O)N1CCC2(CC1)COCCN2Cc1ccc(F)cc1`: -3.2%; `CC(O)CN(C(=O)NC1CC1)C(C)C` (stereo unspecified): -10.2%.
For `CN(C)CC1CN(Cc2nc(-c3cccnc3)no2)CCO1` (stereo unspecified), the INHIBITION is given as -51.1%.
Next, `Cc1c(C)n(Cc2ccncc2)c2nc3c(c(N)c12)CCCCCC3`: 28.3%; `COCCN(C(=O)c1ccccn1)c1nc2c(s1)CCc1c-2cnn1C`: 6.99%.
The figure for `CNC(=O)c1cn2cc(-c3ccc(F)cc3)n(CC=C(C)C)c(=O)c2n1` is 39.1%.
Next, `COc1ccccc1N1CCC(CNCc2cccc(OC)c2OC)C1` (stereo unspecified): 57%.
Consider `NC(=O)[C@@H]1Cc2ccccc2CN1S(=O)(=O)N1CCCCC1`, for which the INHIBITION was -124%.
Next, `Cn1nc2c(cc1=O)CN(CCOc1ccccc1C#N)CC2`: 0.73%.
With `Cc1ccc(CN2CCn3c(CNS(C)(=O)=O)nnc3C2)s1`, the INHIBITION is -30.1%.
Next, `COc1cc(NC2CCS(=O)(=O)CC2)ncn1`: -119%; `c1nc2c(c(N3CCOCC3)n1)CCNCC2`: -98%; `CC(Cn1cccn1)NC(=O)N1CCN(Cc2ccsc2)CC1` (stereo unspecified): -55.3%.
Next, `CCc1ccc(CN2CCc3c(nnn3C)C2COC)cc1` (stereo unspecified): -44.1%; `COc1cc(CNCCn2cc(C)cn2)cc2c1OCCO2`: 58.2%.
The figure for `Cc1cnn(CCNCc2ccccc2OCc2ccccn2)c1` is 67%; for `CNS(=O)(=O)c1ccc(CNC(=O)Nc2cn[nH]c2)cc1` it is -94.2%; for `COCC(=O)N1CCC2(CCN(Cc3ccccn3)CC2)CC1` it is -158%.
Regarding `O=C(Cc1ccsc1)N1CCCC(c2n[nH]c3ncccc23)C1` (stereo unspecified), the INHIBITION is -37.1%.
The figure for `Cc1ccc(N2CCC(Nc3ccc4nnc(C)n4n3)CC2)nc1` is -89%; for `Cn1ccnc1SCCNC1CCN(c2ncccn2)CC1` it is -11.4%; for `Cc1cc(-c2cc(S(=O)(=O)N3C[C@H](C4CC4)[C@@H](N)C3)c(C)s2)[nH]n1` it is 62.6%.
Next, `CC(C)CN1CCCC1c1ccc(C(=O)Nc2cn(C)nn2)s1` (stereo unspecified): 52.9%.
As to `COc1ccc(C[C@H]2CN(c3cc(OC)ncn3)CC[C@@H]2OC)cc1`, the INHIBITION was -0.505%.
Next, `Cc1cccc(C(=O)N2C[C@@H]3OCCN(CCN4CCCC4)[C@@H]3C2)n1`: -112%; `CC(C)N1CCO[C@@H]2CN(S(=O)(=O)c3cccs3)CC[C@@H]2C1`: 52.1%; `CN(C)c1ncc(-c2ccc(C(N)=O)cc2)c(C2CCNC2)n1` (stereo unspecified): -37.9%.
With `CC(=O)c1c(C)nn(CC(=O)Nc2ccc(Br)cc2)c1C`, the INHIBITION amounted to 66.7%.
Next, `Cc1cc(-c2nccs2)nc(C2CCN(Cc3ccc(F)cc3)CC2)n1`: 62.9%; `CCN(Cc1cc(Cl)ccc1OC)Cc1ncnn1CC`: -33.4%.
For `COc1ccc(CN2C[C@H]3CN(c4ccsc4)C(=O)[C@H]3C2)cc1`, the INHIBITION is on record as -68.6%.
As for `CN1CCCC1CCn1ccnc1-c1ccc2ccccc2n1` (stereo unspecified), the INHIBITION was 56.5%.
The figure for `CN(C)C(=O)CN1C[C@H]2CC[C@@H](C1)N(C(=O)CCn1cncn1)C2` is -87.6%; for `O=C(NC1CCC1)[C@@H]1C[C@@H]2CCN(Cc3cccs3)C[C@@H]2O1` it is -168%; for `O=C(NCCCN1CCOCC1)C(OC1CCCC1)c1ccccc1` (stereo unspecified) it is 53.1%.
As to `CC(=O)c1ccc(NC(=O)c2ccc3c(c2)C2(CCCCC2)CN3)cc1`, the INHIBITION is 20.8%.
Take `Cc1ccc(-c2nnc(CN3CC(n4cc(C)cn4)C3)o2)cc1`: the INHIBITION came out at -29.5%.
As for `O=c1occ(CN2CCSCC2)c(O)c1CN1CCCC1`, the INHIBITION worked out at -7.27%.
As for `COc1ccc(Cn2c(C3CCNCC3)cc3cccnc32)cc1`, the INHIBITION was determined as 66.9%.
Regarding `CCO[C@H]1C[C@@H](O)C12CCN(C1Cc3ccccc3C1)CC2`, the INHIBITION is reported as -26.8%.
With `COCC(c1cccc(C(F)(F)F)c1)N(C)C(=O)c1cnccn1` (stereo unspecified), the INHIBITION was 48.8%.
Next, `Cn1ncc2c(NCCn3cccc3)nc(C3CCCC3)nc21`: 9.86%; `CCN1CCN2CCCN(S(=O)(=O)c3ccc(C)cc3C)C2C1=O` (stereo unspecified): 64.3%.
The figure for `CC(C)CC(=O)NCC1CCC(C(c2ccccn2)N(C)C)CC1` (stereo unspecified) is -110%; for `Cc1nc(CN2CCCCC2Cn2cncn2)nc2ccccc12` (stereo unspecified) it is -50.6%.
The figure for `CN(C)S(=O)(=O)N1CC[C@]2(O)CCN(Cc3cc(F)cc(F)c3)C[C@@H]2C1` is -81.9%; for `O=C(Nc1cnn(COc2ccc(F)cc2Cl)c1)C1CC1` it is 67.2%; for `COc1ccc(CNCC2CCN(c3ccccc3OC)C2)cc1O` (stereo unspecified) it is 24.5%.
Turning to `COCCOCC(=O)NC1CCN(c2ccccn2)CC1`, the INHIBITION was -16.8%.
With `CC(C)n1c(C2CCCN(CCS(C)(=O)=O)C2)nc2ccccc21` (stereo unspecified), the INHIBITION is reported as -69.9%.
